The text below walks through data of PubChem BioAssay AID485313 (National Center for Advancing Translational Sciences (NCATS), 2010).

Screen size: about 320,000 compounds; about 7,600 (2.4%) were called active. Entries that show only a call come without a potency. Inconclusive results (about 3%) are left out. The sample holds actives, similar compounds and a random draw of the others, so the mix is not that of the screen. Calls follow the shape of the dose curve; as a rule, active = well fitted activation curve with a large enough effect; inconclusive = small, poorly fitted or top-dose-only effect; inactive = no such curve, though single readings can be large or run the other way.
Potency is read from the fitted curve at half-maximal effect.

This assay is described as follows: qHTS Assay for NPC1 Promoter Activators. Also: nearly all actives have a fitted effect of over 60% in size. To be noted: Huh7 NPC1 promoter luciferase reporter, 24 h; series mostly up to 9.22 µM. In outline: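 Luminescence from an NPC1 promoter-driven luciferase reporter in stably transfected Huh7 cells was measured after 24 h compound treatment at 37 °C, followed by 10 min ambient incubation with luciferase detection reagent.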
Take `c1ccc(Nc2nc(-c3ccncc3)cs2)nc1`: the Potency was 2240 nM (active).

Regarding `O=C(NCc1cccc(Cl)c1)C1=CC=CN2CCS(=O)(=O)N=C12`, the Potency result is “inactive”.

`CN(C)CCN=c1cc(-c2ccccc2)oc2ccc(Cl)cc12`: the Potency is 2820 nM (active).

Take `O=S(=O)(Nc1ccc(Cl)cn1)c1cnc(Cl)c(Br)c1`: the Potency entry is “inactive”.

As for `CCn1c(SCC(=O)Nc2ccc3c(c2)OCCO3)nnc1C(C)C`, the Potency result is “inactive”.

As to `COc1ccc(/C=C2\CCc3ccccc3C2=O)c(OC)c1OC`, the Potency entry is “inactive”.

For the molecule `CN(CC(=O)NCCc1ccc(F)cc1)CC(=O)Nc1ccc(F)c(F)c1F`, the Potency result is “inactive”.

On to `Cc1ccc(-n2c(C)cc(/C=C(\C#N)C(=O)NCC3CCCO3)c2C)cc1` (configuration not stated), for which the Potency is 3160 nM (active).

Turning to `CC(=O)NC12CC3CC(C1)CC(C(=O)N1CCN(S(=O)(=O)c4cccs4)CC1)(C3)C2`, the Potency entry was “inactive”.

Turning to `Cc1ccccc1N/N=C/c1ccc(N2CCOCC2)cc1`, the Potency is 3160 nM (active).

For `COc1ccc(C(=O)NNC(=O)c2cnccn2)cc1[N+](=O)[O-]`, the Potency result is “inactive”.

Take `CC(NC(=O)CSc1nc2c(cc1C#N)CN(C)CC2)c1ccccc1` (configuration not stated): the Potency result is “inactive”.

For the molecule `O=C(COC(=O)c1ccccc1)c1ccc2c(c1)OCCO2`, the Potency was 316 nM (active).

Turning to `Cc1ccc(Cl)cc1NC(=O)c1ccccn1`, the Potency entry is “inactive”.

As for `c1ccc(CSc2nnc(-c3ccco3)n2Cc2ccccc2)cc1`, the Potency is 2820 nM (active).

Consider `C[C@H](OC(=O)n1ccnc1)[C@@H]1O[C@@]2(C)CCC[C@@H]1O2`, for which the Potency result was “inactive”.

As for `CCOc1ccc(NS(=O)(=O)c2ccc(Cl)c(C(=O)N(C)Cc3cccnc3)c2)cc1`, the Potency entry was “inactive”.

Regarding `COc1ccc(C2Nc3ccccc3C(=O)N2Cc2ccccc2)cc1Cn1nnc2ccccc21` (configuration not stated), the Potency entry was “inactive”.

As to `CC(=O)c1c(C)[nH]c(C(=O)OCC(=O)Nc2c(C)n(C)n(-c3ccccc3)c2=O)c1C`, the Potency result is “inactive”.

Take `Cc1ccc(NC(=O)O/N=C/c2cccc([N+](=O)[O-])c2)cc1`: the Potency entry is “inactive”.

Consider `CC(=O)c1cccc(NC(=O)C2COc3ccccc3O2)c1` (configuration not stated), for which the Potency result was “inactive”.

In the case of `CCn1c(=N)n(CC(=O)c2cccc(OC)c2)c2ccccc21`, the Potency is 3550 nM (active).

Regarding `O=C(CN1CCc2ccccc2C1)Nc1cccc(S(=O)(=O)N2CCOCC2)c1`, the Potency result is “inactive”.

Turning to `COc1ccc(N(Cc2ccccc2)S(=O)(=O)c2cccc(C(=O)O)c2)cc1`, the Potency entry is “inactive”.

`COc1ccc(F)cc1C(=O)COC(=O)c1n[nH]c(=O)c2ccccc12`: the Potency entry is “inactive”.

`O=C(Cc1cccs1)Nc1nnc(C2CC2)s1`: the Potency result was “inactive”.

On to `CC(=O)Nc1ccc(SC[C@H](Cc2ccccc2)N2CC[C@@H](C)CCC2=O)cc1`, for which the Potency entry was “inactive”.

Turning to `COC(=O)C1=C(C)NC(=S)NC1c1ccc(OCC(=O)N2CC(C)OC(C)C2)c(OC)c1` (configuration not stated), the Potency result is “inactive”.

Turning to `O=C(CCCc1ccccc1)NCc1ccccc1`, the Potency result was “inactive”.

`N#Cc1nc(Cc2ccccc2)oc1NCCc1ccccc1`: the Potency is 3160 nM (active).

As for `CCC(=O)c1cn(CCOc2ccccc2OC)c2ccccc12`, the Potency entry is “inactive”.

Regarding `Cc1cccc(NC(=O)c2cccnc2Cl)n1`, the Potency result was “inactive”.

Take `O=C(CN1CCN(C2CCS(=O)(=O)C2)CC1)N1N=C(c2ccc(Cl)cc2)CC1c1ccco1` (configuration not stated): the Potency result was “inactive”.

Regarding `CCc1ccc(NC(=O)Cn2nnc(C(=O)NCc3ccc4c(c3)OCO4)c2N)cc1`, the Potency result was “inactive”.

In the case of `CCOc1ncccc1C(=O)Nc1ccc(S(=O)(=O)Nc2nc(C)cc(C)n2)cc1`, the Potency entry was “inactive”.

As for `C=CCN1C(=O)c2ccc(C(=O)N3CCC(C(=O)OCC)CC3)cc2C1=O`, the Potency result was “inactive”.

On to `c1cnc(N2CCN(c3ccc4ccccc4n3)CC2)nc1`, for which the Potency was 1410 nM (active).

`Cc1ccc(C(=O)NCC(c2cccs2)N(C)C)cc1S(=O)(=O)N1CCOCC1` (configuration not stated): the Potency result is “inactive”.

As to `Cc1ccc(F)cc1S(=O)(=O)Nc1cccc(C(=O)N2CCCC(C(N)=O)C2)c1` (configuration not stated), the Potency result was “inactive”.

Take `O=C(O)c1cccc(S(=O)(=O)N2CC=C(c3ccccc3)CC2)c1`: the Potency entry is “inactive”.

With `CN(C)c1ccnc2sc(C(=O)c3ccccc3)c(N)c12`, the Potency is 2510 nM (active).

With `C=CCn1c(SCC(=O)NC(=O)Cc2ccccc2)nc2ccccc2c1=O`, the Potency result is “inactive”.

With `COc1ccc(S(=O)(=O)Nc2ccc3cn[nH]c3c2)cc1[N+](=O)[O-]`, the Potency result is “inactive”.

Consider `COc1ccccc1OCCNC(=O)C(CCSC)NC(=O)COc1ccccc1` (configuration not stated), for which the Potency entry is “inactive”.

In the case of `COc1ccccc1S(=O)(=O)NCc1ccc(C(=O)N(C)Cc2ccc(F)cc2)cc1`, the Potency entry is “inactive”.

In the case of `CCC(=O)Nc1ccc(C(=O)NNC(=O)c2ccc(Cl)cc2)cc1`, the Potency entry is “inactive”.

In the case of `CN(C)C(CNC(=O)c1ccc(OCc2cn3ccccc3n2)cc1)c1ccco1` (configuration not stated), the Potency result was “inactive”.

With `c1ccc(CN=C2Nc3ccccc3CS2)nc1`, the Potency was 2510 nM (active).

As for `Nc1ncc(CN2CCCC(C(=O)Nc3ccc(-c4ccco4)cc3)C2)cn1` (configuration not stated), the Potency result was “inactive”.

Regarding `CC(C)C[C@H](NC(=O)[C@H](O)[C@H](N)Cc1ccccc1)C(=O)O`, the Potency result was “inactive”.

On to `COc1ccc(S(=O)(=O)N2CCOCC2)cc1NC(=O)c1ccc(OCC(C)C)c(OC)c1`, for which the Potency result was “inactive”.

Take `COc1ccc(Br)cc1C(=O)NC(=S)Nc1cc(-c2nc3ccccc3[nH]2)ccc1C`: the Potency entry was “inactive”.

As to `CCCCOC(=O)c1[nH]c(C)c(C(=O)OC)c1C`, the Potency is 2820 nM (active).

`CC(C)Cc1nnc(NC(=O)CCNC(=O)c2ccccc2Cl)s1`: the Potency result is “inactive”.

`CCOc1ccc(NC(=O)CN(C)C(=O)CSc2ccccc2)cc1OCC`: the Potency entry was “inactive”.

Take `CC(=O)Cn1cnc2c(cnn2-c2ccccc2)c1=O`: the Potency result is “inactive”.

Regarding `O=C(NC1=NCCS1)[C@H](Cc1ccccc1)N1C(=O)c2ccccc2C1=O`, the Potency entry is “inactive”.

In the case of `CC1CCc2sc(C(=O)NCC(c3ccco3)N3CCCCC3)cc2C1` (configuration not stated), the Potency result is “inactive”.

Turning to `COc1ccc(C(=O)OC(C)C(=O)NC2CCCC2)cc1S(=O)(=O)N1CCOCC1` (configuration not stated), the Potency result is “inactive”.

For the molecule `O=C(CSc1nnc2ccccn12)c1ccccc1`, the Potency was 3550 nM (active).

Consider `CC(=O)Nc1cccc(-c2csc(Nc3cccc(C)n3)n2)c1`, for which the Potency is 708 nM (active).

Regarding `COc1ccccc1C(=O)NCCC(=O)NC1=NCCS1`, the Potency entry is “inactive”.

With `COc1ccc(C(=O)NCc2nnc(SCCOc3ccccc3)n2C)cc1`, the Potency entry was “inactive”.

Take `O=C(N[C@@H](Cc1c[nH]c2ccccc12)C(=O)O)OCC1c2ccccc2-c2ccccc21`: the Potency entry was “inactive”.

Take `CC(=O)c1c(C)[nH]c(C(=O)COc2ccc3c(C)cc(=O)oc3c2)c1C`: the Potency result is “inactive”.

On to `CCS(=O)(=O)Nc1cccc(-c2cc(-c3ccccc3)c3cc(C)ccc3n2)c1`, for which the Potency entry is “inactive”.

As for `O=C(/C=C/c1ccc2c(c1)OCO2)NCc1cn2cc(Cl)ccc2n1`, the Potency result is “inactive”.
